Reference: PubChem BioAssay (EPA / NIEHS)
“And” between values parts separate entries of the source, which are not always exact repeats. Identical values can stand only once. Inconclusive results are not listed. Some structures have more than one record in an assay (separate samples or runs), and their calls can disagree. The source made the active and inactive calls. The calls were made as follows, unless noted: active = hit-call score of the fitted dose curve at least 0.9, where 1 is the maximum; inactive = score below 0.9.

Key:
[1] = BSK_4H_Eotaxin3: BioMAP Diversity Plus: 4H Assay for Eotaxin 3 Biomarker Activity (AID 2283000); details: primary human endothelial cells (HUVEC); actives raise or lower the signal
In short: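 Eotaxin-3 (CCL26) levels were measured by ELISA in HUVEC primary cultures 24 h post-dosing. Gain or loss of signal was fitted in both directions, with DMSO serving as baseline and negative control.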

[2] = biological target: human Peroxisome Proliferator-activated Receptor alpha (PPARa), PPARA (gene 5465) (UniProt Q07869); assay: ATG_PPARa_TRANS: Attagene TRANS-FACTORIAL HepG2 Assay for human Peroxisome Proliferator-activated Receptor alpha (PPARa) (AID 2283001; active = hit-call score of the fitted dose curve at least 0.9, where 1 is the maximum;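 as to AC50: potency for gain of reporter signal over DMSO so agonist or activator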)
In short: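 Transfected HepG2 cells treated with test chemical for 24 h. RNA isolated, reverse-transcribed with oligo(dT), PCR-amplified, FAM-labelled and HpaI-digested. Fragments sized by capillary electrophoresis; gain-of-signal fit relative to DMSO.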

[3] = read-out: Intercellular Adhesion Molecule 1 (ICAM1), ICAM1 (gene 3383); assay: BSK_3C_ICAM1: BioMAP Diversity Plus: 3C Assay for Intercellular Adhesion Molecule 1 (ICAM1) Biomarker Activity (AID 2283003); details: primary human endothelial cells (HUVEC); actives raise or lower the signal
In short: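 Using DMSO as baseline, bidirectional curve fitting was applied to ICAM-1 ELISA signals from HUVEC in the 3C system, measured 24 h after compound addition.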

[4] = biological target: human Retinoic Acid Receptor beta (RARb), RARB (gene 5915) (UniProt P10826); assay: ATG_RARb_TRANS: Attagene TRANS-FACTORIAL HepG2 Assay for human Retinoic Acid Receptor beta (AID 2283004; active = hit-call score of the fitted dose curve at least 0.9, where 1 is the maximum)
In short: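 HepG2 cells were transiently transfected with GAL4-UAS reporter units that report activity of exogenous chimeric NR-Gal4 proteins, then exposed to compound for 24 h. Reporter mRNA was quantified by RT-PCR with capillary electrophoresis fluorescence, as gain of signal over DMSO.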

[5] = biological target: Retinoic acid receptor alpha (Homo sapiens) (UniProt P10276); assay: ATG_RARa_TRANS: Attagene TRANS-FACTORIAL HepG2 Assay for human Retinoic Acid Receptor alpha (RARa) (AID 2283005; active = hit-call score of the fitted dose curve at least 0.9, where 1 is the maximum)
In short: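 Reporter transcripts, measured by RT-PCR with fluorescent labeling and capillary electrophoresis after 24 h dosing, reflect activity of an exogenous human RARa–GAL4 fusion in transiently transfected HepG2. Fitted for increase relative to DMSO.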

[6] = BSK_3C_Proliferation: Cell Proliferation Assessment in the BioMAP Diversity Plus: 3C Assay (AID 2283006); details: primary human endothelial cells (HUVEC);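 as to AC50: potency may reflect either rise or fall in cell number versus DMSO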
In short: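 Measured here: sulforhodamine B (0.1%) staining of TCA-fixed sub-confluent umbilical vein endothelial cultures 48 h post-dosing, absorbance 560 nm. DMSO served as negative control and baseline; both signal gain and loss were modelled.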

[7] = biological target: Peroxisome proliferator-activated receptor gamma (Homo sapiens) (UniProt P37231); assay: ATG_PPARg_TRANS: Attagene TRANS-FACTORIAL HepG2 Assay for human Peroxisome Proliferator-activated Receptor-gamma (PPARg) (AID 2283007; active = hit-call score of the fitted dose curve at least 0.9, where 1 is the maximum)
In short: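 Gain-of-signal endpoint relative to DMSO, derived from reporter mRNA levels quantified by RT-PCR and capillary electrophoresis. Cells were HepG2 transiently expressing a chimeric NR-Gal4 construct with GAL4-UAS reporters, exposed to chemicals for 24 h.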

[8] = biological target: Nuclear receptor subfamily 1 group I member 2 (Homo sapiens) (UniProt O75469); assay: ATG_PXR_TRANS: Attagene TRANS-FACTORIAL HepG2 Assay for human Pregnane X Receptor (PXR) (AID 2283008; active = hit-call score of the fitted dose curve at least 0.9, where 1 is the maximum)
In short: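 HepG2 transfected (FuGene 6) with GAL4-UAS reporter units + PXR-Gal4 chimera; dosed 24 h. Total RNA → oligo(dT) RT → PCR → 6-FAM primer extension → HpaI cut → CE. Gain-of-signal vs DMSO.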

[9] = biological target: human RAR-related Orphan Receptor gamma (RORg), RORC (gene 6097) (UniProt P51449); assay: ATG_RORg_TRANS: Attagene TRANS-FACTORIAL HepG2 Assay for human RAR-related Orphan Receptor gamma (RORg) (AID 2283011; active = hit-call score of the fitted dose curve at least 0.9, where 1 is the maximum)
In short: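 HepG2 cells transiently transfected with GAL4-UAS reporter units and chimeric RORg-Gal4 construct; after 24 h chemical exposure, reporter mRNA measured by RT-PCR with fluorescent capillary electrophoresis, gain of signal fitted against DMSO.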

[10] = biological target: Retinoic acid receptor RXR-alpha (Homo sapiens) (UniProt P19793); assay: ATG_RXRa_TRANS: Attagene TRANS-FACTORIAL HepG2 Assay for human Retinoid X Receptor alpha (RXRa) (AID 2283012; active = hit-call score of the fitted dose curve at least 0.9, where 1 is the maximum)
In short: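 Chimeric NR-GAL4 trans-activation in HepG2, 24 h treatment; reporter transcripts quantified by fluorescence on capillary electrophoresis, analysed for upward change from DMSO.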

[11] = biological target: human Retinoid X Receptor beta (RXRb), RXRB (gene 6257) (UniProt P28702); assay: ATG_RXRb_TRANS: Attagene TRANS-FACTORIAL HepG2 Assay for human Retinoid X Receptor beta (RXRb) (AID 2283013; active = hit-call score of the fitted dose curve at least 0.9, where 1 is the maximum)
In short: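 After a 24 h incubation with test chemical, transfected HepG2 cells carrying NR-Gal4 fusions and GAL4-UAS reporter transcription units yield RNA whose reporter cDNA is FAM-labelled, HpaI-cut and sized by capillary electrophoresis; increases over DMSO are scored.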

[12] = biological target: human Thyroid Receptor alpha (THRa1), THRA (gene 7067) (UniProt P10827); assay: ATG_THRa1_TRANS: Attagene TRANS-FACTORIAL HepG2 Assay for human Thyroid Receptor alpha (THRa1) (AID 2283014; active = hit-call score of the fitted dose curve at least 0.9, where 1 is the maximum)
In short: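 HepG2 cells transiently transfected with chimeric NR-Gal4 and GAL4-UAS reporter units, dosed 24 h. Reporter mRNA quantified by RT-PCR, fluorescent labeling, HpaI digestion and capillary electrophoresis; gain-of-signal fit versus DMSO.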

[13] = read-out: E-selectin (Homo sapiens) (UniProt P16581); assay: BSK_3C_Eselectin: BioMAP Diversity Plus: 3C Assay for Eselectin Biomarker Activity (AID 2283015); details: primary human endothelial cells (HUVEC); actives raise or lower the signal
In short: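 Primary human umbilical vein endothelial cells (3C system), read 24 h after compound addition; E-selectin measured by ELISA. Bidirectional curve fitting against DMSO baseline; cytotoxicity by parallel SRB total-protein staining.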

[14] = read-out: Interleukin-1 alpha (IL1a), IL1A (gene 3552); assay: BSK_BE3C_IL1a: BioMAP Diversity Plus: BE3C Assay for Interleukin-1 alpha (IL1a) Biomarker Activity (AID 2283016); details: primary human bronchial epithelial cells; actives raise or lower the signal
In short: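 Measured in human lung primary bronchial epithelial cells: IL-1a by ELISA at 24 h after dosing, with bidirectional fitting against DMSO.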

[15] = read-out: Monocyte Chemoattractant Protein-1 (MCP1), CCL2 (gene 6347); assay: BSK_3C_MCP1: BioMAP Diversity Plus: 3C Assay for Monocyte Chemoattractant Protein-1 (MCP1) Biomarker Activity (AID 2283017); details: primary human endothelial cells (HUVEC); actives raise or lower the signal
In short: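 Human umbilical vein endothelial cells (3C system) exposed to chemicals for 24 h; MCP-1 quantified by ELISA against the DMSO baseline with bidirectional fitting, and parallel SRB staining used to assess cytotoxicity.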

[16] = read-out: Monocyte Chemoattractant Protein-1 (MCP1), CCL2 (gene 6347); assay: BSK_4H_MCP1: BioMAP Diversity Plus: 4H Assay for Monocyte Chemoattractant Protein-1 (MCP1) Biomarker Activity (AID 2283018); details: primary human endothelial cells (HUVEC); actives raise or lower the signal
In short: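 Primary human umbilical vein endothelium is exposed to chemical for 24 h before MCP-1 is assayed by ELISA. Concentration-response fitted bidirectionally relative to DMSO.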

[17] = read-out: Human Leukocyte Antigen - DR isotype (HLADR), HLA-DRA (gene 3122); assay: BSK_3C_HLADR: BioMAP Diversity Plus: 3C Assay for Human Leukocyte Antigen - DR isotype (HLADR) Biomarker Activity (AID 2283019); details: primary human endothelial cells (HUVEC); actives raise or lower the signal
In short: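 HUVEC monoculture, HLA-DR measured by ELISA 24 h after chemical dosing. Fitted bidirectionally against DMSO baseline; parallel SRB staining assessed cytotoxicity, with 3C proliferation read by SRB at 48 h.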

[18] = biological target: human Peroxisome Proliferator-activated Receptor delta (PPARd), PPARD (gene 5467) (UniProt Q03181); assay: ATG_PPARd_TRANS: Attagene TRANS-FACTORIAL HepG2 Assay for human Peroxisome Proliferator-activated Receptor delta (PPARd) (AID 2283002; active = hit-call score of the fitted dose curve at least 0.9, where 1 is the maximum)
In short: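 Transient HepG2 transfection (multiple GAL4-UAS RTUs, chimeric receptor-Gal4); 24 h dosing; total RNA → oligo(dT) RT → PCR → 6-FAM primer extension → HpaI cut → CE. Positive direction vs DMSO.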

[19] = biological target: human Retinoic Acid Receptor gamma (RARg), RARG (gene 5916) (UniProt P13631); assay: ATG_RARg_TRANS: Attagene TRANS-FACTORIAL HepG2 Assay for human Retinoic Acid Receptor gamma (RARg) (AID 2283009; active = hit-call score of the fitted dose curve at least 0.9, where 1 is the maximum;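 as to AC50: AC50 is for reporter induction above DMSO meaning RARg activation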)
In short: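 Gain-of-signal relative to DMSO is reported from fluorescent capillary electrophoresis of RT-PCR reporter products. These came from HepG2 cells expressing transfected RARg-GAL4 chimeras with UAS reporters, harvested 24 h after dosing.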

[20] = biological target: human RAR-related Orphan Receptor beta (RORb), RORB (gene 6096) (UniProt Q92753); assay: ATG_RORb_TRANS: Attagene TRANS-FACTORIAL HepG2 Assay for human RAR-related Orphan Receptor beta (RORb) (AID 2283010; active = hit-call score of the fitted dose curve at least 0.9, where 1 is the maximum)
In short: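 Multiplexed transcription-factor reporter assay: HepG2 cells transiently carrying NR-Gal4/GAL4-UAS constructs, 24 h treatment, mRNA quantified by RT-PCR plus capillary electrophoresis fluorescence; activity scored as induction over DMSO.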

Measured: AC50

E-selectin (Homo sapiens), sequence (P16581 whole entry, looked up): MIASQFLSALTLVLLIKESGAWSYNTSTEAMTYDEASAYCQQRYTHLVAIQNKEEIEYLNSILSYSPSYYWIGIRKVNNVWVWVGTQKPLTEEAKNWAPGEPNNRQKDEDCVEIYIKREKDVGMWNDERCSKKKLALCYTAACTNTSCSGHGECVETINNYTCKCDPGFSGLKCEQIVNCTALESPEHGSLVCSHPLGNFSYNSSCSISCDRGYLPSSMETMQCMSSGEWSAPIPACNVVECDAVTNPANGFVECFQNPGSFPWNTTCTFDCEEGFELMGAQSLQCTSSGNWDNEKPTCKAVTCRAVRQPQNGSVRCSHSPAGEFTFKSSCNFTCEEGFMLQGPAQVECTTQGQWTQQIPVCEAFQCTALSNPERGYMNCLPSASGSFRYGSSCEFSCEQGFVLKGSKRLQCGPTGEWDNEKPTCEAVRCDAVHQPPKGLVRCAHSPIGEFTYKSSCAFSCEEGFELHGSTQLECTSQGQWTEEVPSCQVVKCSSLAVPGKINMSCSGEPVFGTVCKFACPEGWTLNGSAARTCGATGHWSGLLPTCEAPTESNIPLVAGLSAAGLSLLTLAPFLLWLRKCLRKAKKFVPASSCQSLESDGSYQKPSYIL
Retinoic acid receptor RXR-alpha (Homo sapiens), sequence (P19793 whole entry, looked up, the tested form may be a part): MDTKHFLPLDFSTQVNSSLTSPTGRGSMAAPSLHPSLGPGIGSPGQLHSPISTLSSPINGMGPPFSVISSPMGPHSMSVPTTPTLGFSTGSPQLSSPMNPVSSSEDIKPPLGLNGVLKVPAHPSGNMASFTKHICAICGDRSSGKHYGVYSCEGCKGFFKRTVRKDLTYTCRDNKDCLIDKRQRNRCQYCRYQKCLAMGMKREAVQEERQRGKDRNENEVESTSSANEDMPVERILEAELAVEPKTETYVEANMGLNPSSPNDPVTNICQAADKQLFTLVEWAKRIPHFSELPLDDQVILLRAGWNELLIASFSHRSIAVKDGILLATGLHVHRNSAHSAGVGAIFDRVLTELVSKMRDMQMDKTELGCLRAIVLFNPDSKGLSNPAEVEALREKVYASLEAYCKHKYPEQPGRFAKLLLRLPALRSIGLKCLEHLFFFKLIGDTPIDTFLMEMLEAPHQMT
human Peroxisome Proliferator-activated Receptor alpha (PPARa), PPARA (gene 5465), sequence (Q07869 whole entry, looked up, the tested form may be a part): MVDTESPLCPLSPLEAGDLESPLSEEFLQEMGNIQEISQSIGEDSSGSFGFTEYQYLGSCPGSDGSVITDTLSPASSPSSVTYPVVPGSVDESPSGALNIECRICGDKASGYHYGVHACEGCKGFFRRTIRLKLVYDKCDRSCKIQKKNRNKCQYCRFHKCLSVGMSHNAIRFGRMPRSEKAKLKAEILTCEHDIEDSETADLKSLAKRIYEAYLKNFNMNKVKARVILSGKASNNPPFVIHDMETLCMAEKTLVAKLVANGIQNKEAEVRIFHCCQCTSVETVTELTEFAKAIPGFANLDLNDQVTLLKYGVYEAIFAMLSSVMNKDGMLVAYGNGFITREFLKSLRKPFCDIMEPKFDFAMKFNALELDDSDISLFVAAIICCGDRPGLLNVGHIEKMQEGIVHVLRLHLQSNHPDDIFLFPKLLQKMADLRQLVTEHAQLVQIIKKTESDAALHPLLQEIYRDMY
Nuclear receptor subfamily 1 group I member 2 (Homo sapiens), sequence (O75469 whole entry, looked up, the tested form may be a part): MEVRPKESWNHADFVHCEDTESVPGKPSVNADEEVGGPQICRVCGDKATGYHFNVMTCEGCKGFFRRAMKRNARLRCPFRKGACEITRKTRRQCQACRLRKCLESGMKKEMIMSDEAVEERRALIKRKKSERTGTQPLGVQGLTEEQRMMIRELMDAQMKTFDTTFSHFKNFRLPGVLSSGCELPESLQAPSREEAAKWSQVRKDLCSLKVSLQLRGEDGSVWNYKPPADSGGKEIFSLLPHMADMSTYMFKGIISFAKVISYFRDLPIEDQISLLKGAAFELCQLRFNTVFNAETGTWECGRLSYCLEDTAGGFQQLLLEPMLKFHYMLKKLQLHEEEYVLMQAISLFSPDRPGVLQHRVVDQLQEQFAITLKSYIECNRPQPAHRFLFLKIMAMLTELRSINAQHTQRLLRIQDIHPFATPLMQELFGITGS
Peroxisome proliferator-activated receptor gamma (Homo sapiens), sequence (P37231 whole entry, looked up, the tested form may be a part): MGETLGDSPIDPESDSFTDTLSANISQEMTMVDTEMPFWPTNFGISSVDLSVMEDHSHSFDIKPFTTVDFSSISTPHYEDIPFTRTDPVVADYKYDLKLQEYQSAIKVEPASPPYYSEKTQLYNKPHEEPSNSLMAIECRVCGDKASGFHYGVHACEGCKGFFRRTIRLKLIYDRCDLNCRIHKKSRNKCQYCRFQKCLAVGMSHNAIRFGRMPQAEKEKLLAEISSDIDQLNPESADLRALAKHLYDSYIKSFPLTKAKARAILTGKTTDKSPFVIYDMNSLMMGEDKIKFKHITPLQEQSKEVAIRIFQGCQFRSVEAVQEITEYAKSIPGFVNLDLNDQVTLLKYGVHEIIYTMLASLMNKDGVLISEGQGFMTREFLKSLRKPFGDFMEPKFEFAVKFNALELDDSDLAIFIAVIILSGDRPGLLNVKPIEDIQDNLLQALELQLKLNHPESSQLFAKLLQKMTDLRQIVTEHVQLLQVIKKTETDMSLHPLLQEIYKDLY
human Retinoid X Receptor beta (RXRb), RXRB (gene 6257), sequence (P28702 whole entry, looked up, the tested form may be a part): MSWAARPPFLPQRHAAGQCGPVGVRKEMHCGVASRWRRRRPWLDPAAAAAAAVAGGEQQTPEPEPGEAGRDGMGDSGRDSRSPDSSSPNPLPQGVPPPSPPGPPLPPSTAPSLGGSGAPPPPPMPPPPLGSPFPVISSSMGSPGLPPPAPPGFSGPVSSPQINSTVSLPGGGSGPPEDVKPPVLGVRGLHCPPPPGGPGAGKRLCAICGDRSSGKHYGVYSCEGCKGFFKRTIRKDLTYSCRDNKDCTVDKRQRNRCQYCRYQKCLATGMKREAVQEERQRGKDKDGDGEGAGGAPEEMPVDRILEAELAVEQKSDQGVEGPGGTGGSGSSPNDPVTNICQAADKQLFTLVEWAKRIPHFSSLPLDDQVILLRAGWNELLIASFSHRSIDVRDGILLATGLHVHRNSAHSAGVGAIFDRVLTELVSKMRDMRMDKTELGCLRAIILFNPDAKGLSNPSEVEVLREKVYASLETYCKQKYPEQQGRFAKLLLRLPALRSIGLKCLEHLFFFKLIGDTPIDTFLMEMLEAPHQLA
human Retinoic Acid Receptor beta (RARb), RARB (gene 5915), sequence (P10826 whole entry, looked up, the tested form may be a part): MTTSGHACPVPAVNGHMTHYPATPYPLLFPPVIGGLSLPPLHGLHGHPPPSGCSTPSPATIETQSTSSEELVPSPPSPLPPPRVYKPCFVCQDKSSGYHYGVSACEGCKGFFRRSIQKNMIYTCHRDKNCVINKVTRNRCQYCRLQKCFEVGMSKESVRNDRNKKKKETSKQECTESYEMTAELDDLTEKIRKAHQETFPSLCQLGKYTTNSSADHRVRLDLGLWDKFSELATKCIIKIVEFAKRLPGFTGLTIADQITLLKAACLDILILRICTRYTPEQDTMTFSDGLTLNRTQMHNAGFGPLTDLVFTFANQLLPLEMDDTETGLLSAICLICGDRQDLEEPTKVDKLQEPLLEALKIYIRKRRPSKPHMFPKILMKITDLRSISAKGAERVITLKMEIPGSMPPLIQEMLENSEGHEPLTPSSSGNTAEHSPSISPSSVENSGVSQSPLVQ
human Peroxisome Proliferator-activated Receptor delta (PPARd), PPARD (gene 5467), sequence (Q03181 whole entry, looked up, the tested form may be a part): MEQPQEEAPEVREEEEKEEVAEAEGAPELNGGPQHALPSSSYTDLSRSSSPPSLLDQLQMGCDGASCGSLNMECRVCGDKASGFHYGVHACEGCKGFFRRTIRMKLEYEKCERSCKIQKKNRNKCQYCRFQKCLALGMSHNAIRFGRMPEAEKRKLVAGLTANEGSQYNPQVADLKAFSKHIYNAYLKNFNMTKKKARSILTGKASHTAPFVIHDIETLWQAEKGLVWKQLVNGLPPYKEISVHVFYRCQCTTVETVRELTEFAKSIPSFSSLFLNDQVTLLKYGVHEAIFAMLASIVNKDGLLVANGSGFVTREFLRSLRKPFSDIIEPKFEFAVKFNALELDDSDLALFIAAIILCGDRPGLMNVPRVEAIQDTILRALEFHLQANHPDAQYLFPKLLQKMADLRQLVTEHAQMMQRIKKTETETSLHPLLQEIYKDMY
human Thyroid Receptor alpha (THRa1), THRA (gene 7067), sequence (P10827 whole entry, looked up, the tested form may be a part): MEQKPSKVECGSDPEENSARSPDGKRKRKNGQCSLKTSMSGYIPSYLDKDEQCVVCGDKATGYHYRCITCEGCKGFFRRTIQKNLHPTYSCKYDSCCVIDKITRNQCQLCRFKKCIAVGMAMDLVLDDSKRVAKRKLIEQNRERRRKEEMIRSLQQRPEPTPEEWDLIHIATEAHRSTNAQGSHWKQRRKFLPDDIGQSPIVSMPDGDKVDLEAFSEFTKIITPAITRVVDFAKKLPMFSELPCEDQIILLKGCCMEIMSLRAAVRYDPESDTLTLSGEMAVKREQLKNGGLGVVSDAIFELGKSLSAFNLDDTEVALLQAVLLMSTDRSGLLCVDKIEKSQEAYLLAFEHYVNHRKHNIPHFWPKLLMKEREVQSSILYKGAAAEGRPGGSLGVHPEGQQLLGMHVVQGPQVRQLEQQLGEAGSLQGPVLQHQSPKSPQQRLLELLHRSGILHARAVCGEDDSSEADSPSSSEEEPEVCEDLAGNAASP
human RAR-related Orphan Receptor beta (RORb), RORB (gene 6096), sequence (Q92753 whole entry, looked up, the tested form may be a part): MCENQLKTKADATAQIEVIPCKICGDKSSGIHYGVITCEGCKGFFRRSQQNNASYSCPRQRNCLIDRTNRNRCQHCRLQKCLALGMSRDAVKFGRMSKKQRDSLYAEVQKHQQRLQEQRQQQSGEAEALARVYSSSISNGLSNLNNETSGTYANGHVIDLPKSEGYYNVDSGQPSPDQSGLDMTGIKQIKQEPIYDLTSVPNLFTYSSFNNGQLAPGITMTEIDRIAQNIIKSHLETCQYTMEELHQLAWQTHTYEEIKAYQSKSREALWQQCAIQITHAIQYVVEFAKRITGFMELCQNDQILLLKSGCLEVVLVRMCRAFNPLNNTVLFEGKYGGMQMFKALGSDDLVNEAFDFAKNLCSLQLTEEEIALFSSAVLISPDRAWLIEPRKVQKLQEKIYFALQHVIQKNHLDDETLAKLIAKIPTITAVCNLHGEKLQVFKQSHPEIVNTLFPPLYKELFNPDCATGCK

O=C(O)C(F)(F)C(F)(F)C(F)F
inactive: [1] | [2] | [3] | [4] | [5] | [6] | [7] | [8] | [9] | [10] | [11] | [12] | [13] | [14] | [15] | [16] | [17]

FC(F)(Br)C(F)(F)C(F)(F)C(F)(F)C(F)(F)C(F)(F)Br
inactive: [1] | [18] | [3] | [6] | [7] | [10] | [11] | [13] | [14] | [15] | [16] | [17]

CCCCCCCCCCCCCCCC[N+](C)(C)Cc1ccccc1
inactive: [4] | [5] | [8] | [20] | [9] | [10] | [11] | [12]
active: [1] 6.55 µM | [2] 45 µM | [3] 2.35 µM | [6] 604 nM | [7] 60.2 µM | [19] 49.9 µM | [13] 7.67 µM | [14] 8.81 µM | [15] 5 µM | [16] 1.37 µM | [17] 977 nM

FC(F)(I)C(F)(F)C(F)(F)C(F)(F)I
active: [1] 52.2 µM and 47.2 µM and 45.6 µM | [3] 39.6 µM and 45.6 µM and 52.7 µM | [6] 49.8 µM and 52.8 µM and 49.4 µM | [7] 48.6 µM | [13] 49 µM and 50.6 µM and 53.6 µM | [14] 47.5 µM and 46 µM and 45 µM | [15] 44.5 µM and 49 µM and 51.6 µM | [16] 45.6 µM and 19.3 µM | [17] 50.2 µM and 46.5 µM and 59 µM
inactive: [2] | [4] | [9] | [11] | [16]

FC(F)(F)C(F)(F)C(F)(F)C(F)(F)C(F)(F)C(F)(F)CCS
inactive: [1] | [2] | [18] | [3] | [6] | [7] | [9] | [10] | [12] | [13] | [14] | [15] | [16] | [17]

N=C(N)C(F)(F)C(F)(F)C(F)(F)C(F)(F)C(F)(F)C(F)(F)C(F)(F)F
active: [1] 36.8 µM and 30 µM | [6] 50.7 µM and 24.7 µM | [15] 46.3 µM | [17] 30000 nM
inactive: [2] | [3] | [7] | [8] | [20] | [9] | [10] | [11] | [13] | [14] | [15] | [16] | [17]

NC(=O)C(F)(F)C(F)(F)C(F)(F)C(F)(F)F
inactive: [1] | [2] | [3] | [4] | [6] | [7] | [8] | [20] | [13] | [14] | [15] | [16] | [17]

C=CC/C=C/C/C=C/C/C=C/C
inactive: [1] | [2] | [18] | [3] | [6] | [7] | [19] | [9] | [10] | [12] | [13] | [14] | [15] | [16] | [17]
active: [11] 100 µM
